# MARV entry inh – Marburg virus entry inhibition; Marburg virus pseudotyped entry inhibition, cell reporter; Potency, µM (top dose mostly 37.8 µM), without a hit: at the top dose activity change, negative = inhibition, hits mostly inhibitors; actives 1.8% (n = 300,000); AID 540276; calls by dose curve; tested in HEK293 cells; further: potency means the concentration at half of the fitted maximal effect; on the % scale 0 is the no-effect control and ±100 the full control effect
# LASV entry inh – inhibitors of Lassa virus binding or cell entry. actives 1.2% (n = 300,000). Potency, µM (doses to about 37.9 µM), for inactives: at the highest dose activity change, negative = inhibition, most hits filed as inhibitors. Lassa virus pseudotype entry inhibition, cell reporter. AID 540256; calls by dose curve; tested in HEK293 cells; further: potency means the concentration at half of the fitted maximal effect; on the % scale 0 is the no-effect control and ±100 the full control effect; nearly all actives have a fitted effect of over 50% in size
# Shiga inhibitor – inhibitors of Shiga toxin in Vero cells; actives 9.2% (n = 290,000); inhibition, % at 38.7 µM; Vero cells, Shiga toxin protein synthesis inhibition reporter; in the data active means inhibition mostly above about 28%, no sharp cut-off; inactive means mostly below about 43%; further: 0% is about no effect
# Cycloheximide cs – counter-screen hit for Shiga toxin inhibitors, cycloheximide. cell reporter, cycloheximide protein synthesis inhibition counterscreen. max response, %. actives 12% (n = 300,000); in the data active means max response mostly above about 13%, no sharp cut-off; inactive means mostly below about 14%; further: read at 38.3 µM for the half of the compounds with a filed dose; 0% is about no effect
# HCV inhibitor – HCV inhibition. Huh7.5.1 HCVcc-Cre infection, luciferase reporter, 44 h. actives 3.4% (n = 340,000). Potency, µM (highest dose often 41.8 µM), for inactives: at the top dose activity change, negative = inhibition, most hits filed as inhibitors; active means well fitted inhibition curve with a large enough effect; inconclusive means small, poorly fitted or top-dose-only effect, or another doubt; inactive means no such curve, though single readings can be large or run the other way; further: potency means the concentration at half of the fitted maximal effect; on the % scale 0 is the no-effect control and ±100 the full control effect
#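 Cells (1,000/well) were plated 4 h before compound, then infected with HCVcc-Cre virus (~0.5 moi). After 44 h further culture, infection was read as luciferase luminescence following a 15 min substrate incubation at room temperature.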
# FMDV antiviral – antivirals against foot and mouth disease virus | AID 1159524 | Potency, µM (doses to about 57.9 µM), inactives show at the top dose activity change, negative = inhibition, usual class: inhibitors | actives 1.2% (n = 410,000) | FMDV antiviral cell-based qHTS; calls by dose curve; tested in HEK293T cells; further: read-out not given here; potency means the concentration at half of the fitted maximal effect; on the % scale 0 is the no-effect control and ±100 the full control effect; nearly all actives have a fitted effect of over 45% in size
# The depositor's hits bear a star; ? = inconclusive; nt = not tested or not shown; [ ] = another dose, or the depositor's remark. An excerpt weighted towards active compounds, which were near 13% of everything screened.
SMILES,MARV entry inh,LASV entry inh,Shiga inhibitor,Cycloheximide cs,HCV inhibitor,FMDV antiviral
CC1(C)CCC(=O)c2ccccc21,0.8%,1.0%,nt,nt,27.6%,-7.5%
CSc1cccc(NC(N)=O)c1,2.3%[46.1 µM],-3.1%[46.1 µM],8.8,-0.3,5.3%,0.3%
O=C(/C=C/C=C/c1ccccc1)CC1(O)C(=O)Nc2ccccc21 (stereo not drawn),0.2%[46.1 µM],?,37.3,18.5*,14.8%,?
O=C(CSc1ccc(-c2cccnc2)nn1)N1CCCC1,-3.1%,15.8%,10.5,2.1,11.6%,-5.5%
C(=N\n1cnc2ccccc21)/c1cccnc1,3.2%,?,57.9,18.8*,-8.6%,47.1%
Cc1ccc(-n2[nH]c(C)c(C=Nc3ccc(S(=O)(=O)Nc4nccs4)cc3)c2=O)cc1,5.3%,12.3%,-9.1,-1.5,6.9%,nt
N/C(=N\OC(=O)c1cc([N+](=O)[O-])ccc1Cl)c1cccnc1,?,?,21.1,-1.8,?,-24.4%
O=C(Cn1cnc2ccccc2c1=O)c1ccc2c(c1)OCCO2,?,?,70.0*,49.6*,17.3%,20.7%
Cc1ccc(OCc2ccc(C(=O)N3CCOCC3)cc2)cc1C,-7.6%,?,53.7*,31.2*,-3.7%,nt
Cc1ccc(C)c(NC(=S)NC(NC(=O)/C=C/c2ccccc2)C(Cl)(Cl)Cl)c1 (stereo not drawn),?,7.3µM*,-8.6,1.7,?,-22.8%
CCOc1ccc(S(=O)(=O)Nc2cccc(N(C)S(C)(=O)=O)c2)cc1,-22.1%[46.1 µM],?,13.7,4.3,10µM*,-15.9%
CC(=O)c1ccc(OCC(O)CN2CCN(c3ccc(F)cc3)CC2)cc1 (stereo not drawn),7.1%[46.1 µM],3.1%,-6.2,-1.5,-3.9%,-23.5%
COc1ccc(C(=O)Nc2ccnn2C2CCN(Cc3cccnc3)CC2)cc1,nt,nt,-6.4,-0.8,5.6%,-3.0%
COc1ccc(CCNc2cc(C)nc3c(-c4ccccc4OC)cnn23)cc1OC,11.2µM*,-8.1%[46.1 µM],-10.0,10.7,12.6µM*,-1.0%
CCCC1CC(CCc2ccccc2)OS(=O)(=O)N1 (stereo not drawn),nt,nt,-6.0,-2.2,42.7%,95.6%
O=C(N/N=C/C(c1ccccc1)c1ccccc1)c1ccccc1F,?,?,43.0,48.8*,5.3%,-14.9%
CCCCOc1ccc(-n2nc(C)cc2C)nn1,16.3%,30.0%,54.8*,28.6*,8.5%,17.7%
CCOc1cc(S(=O)(=O)NCc2ccccc2)c(OCC)cc1-n1cnnn1,-14.4%,8.0%,nt,nt,-16.8%,63.2%
O=C(NC1CCC1)C1CCC(=O)N(Cc2ccccc2F)C1 (stereo not drawn),nt,nt,8.3,32.1*,-8.3%,16.7%
NS(=O)(=O)c1ccc(NC(=O)COC(=O)C2CC(=O)N(Cc3ccccc3)C2)cc1 (stereo not drawn),15.8%[46.1 µM],-20.7%[46.1 µM],-14.0,-2.8,-3.5%,8.2%
CC(C)OC(=O)N(C)c1ccc(C(O)(C(F)(F)F)C(F)(F)F)cc1,3.9%,?,36.9,20.0*,-1.6%,nt
COc1cc2cnc(-c3ccsc3)c(-c3ccc(F)cc3)c2cc1OC,nt,nt,nt,nt,6.31µM*,?
O=C(CN1CCCC1)Nc1ccc(Br)cc1,nt,nt,34.0,9.4,-3.4%,17.2%
Cc1ccc(Cn2c(=O)c3cccnc3n(Cc3ccc(C)cc3)c2=O)cc1,3.2%[46.1 µM],nt,nt,nt,nt,2.2%
CCn1cc(C(=O)N2CCN(c3cc(Cl)ccc3C)CC2)c(=O)c2cc(S(=O)(=O)N3CCCCC3)ccc21,29.4%[46.1 µM],-0.6%[46.1 µM],nt,nt,nt,-14.2%
SMILES,MARV entry inh,LASV entry inh,Shiga inhibitor,Cycloheximide cs,HCV inhibitor,FMDV antiviral
Cn1cnc2cc(NC(=O)c3cccs3)ccc21,?,-22.8%[46.1 µM],69.3*,40.9*,2.4%,17.0%
Cc1cccc(N2CCN(C(=O)c3cc(COc4ccc(F)c(F)c4)on3)CC2)n1,nt,nt,59.2,40.1*,17.5%,25.1%
CCS(=O)(=O)CCSc1nc(-c2ccc(Br)cc2)cc(-c2ccccc2)c1C#N,nt,15.9%[46.1 µM],nt,nt,nt,-24.5%
N/C(=N\OC(=O)CCCOc1ccccc1)c1cccc([N+](=O)[O-])c1,-5.7%[46.1 µM],0.6%[46.1 µM],13.4,-2.5,-10.0%,-8.6%
Cc1ccc(NC(=S)N(Cc2ccco2)C(C)c2cccs2)c(Cl)c1 (stereo not drawn),?,?,-7.7,-5.2,?,10.4%
Nc1c(C(=O)Nc2ccc(F)cc2)sc(=S)n1-c1ccccc1F,?,?,59.9*,29.0*,?,-14.5%
C/C(=N\NC(=O)c1ccn(C)n1)c1ccc(NC(=O)C2CCCC2)cc1,-9.7%,25.7%,79.2*,31.5*,9.6%,-16.6%
COc1cccc(NC(=O)OCCN2CCN(Cc3ccccc3)CCC2=O)c1,8.0%,-6.3%,19.0,7.6,?,-11.4%
CCc1nnc(NC(=O)Nc2ccc(OC)cc2)s1,45.4%,24.5%,24.6,24.0*,-6.3%,16.9%
Cc1cccc(NC(=O)CSc2nc(C)c(Cc3ccccc3)c(=O)[nH]2)c1C,10.5%[46.1 µM],15.3%[46.1 µM],-19.2,-4.1,nt,0.0%
O=C(CSCC(=O)N1CCOCC1)Nc1nc(-c2ccc3c(c2)OCO3)cs1,nt,nt,34.6,33.2*,-21.8%,16.1%
O=C(NCC1Cc2cccc(-c3ncccn3)c2O1)C1CCOC1 (stereo not drawn),nt,nt,nt,nt,nt,-13.4%
Oc1c(Br)cc(C2N=C(c3ccccc3)NO2)cc1Br (stereo not drawn),2.8%,-2.9%,103.3*,25.8*,-5.3%,33.1%
Cc1ccc2cc(/C=C/C(=O)c3ccco3)c(Cl)nc2c1,4.1%[46.1 µM],-4.7%,116.7*,83.3*,?,-13.1%
Clc1cccc(/C=N/Nc2nnc(Cl)c3ccccc23)c1,16.1%,0.3%,61.6*,19.2,7.8%,nt
CCOc1cc(C=O)ccc1OCC(=O)NC(C)(C)C,9.2%,-3.6%,-9.4,-2.7,-7.4%,-10.1%
CC(NC(=O)C1CCC(=O)N1Cc1ccccc1Cl)c1ccccc1 (stereo not drawn),nt,nt,-2.5,0.9,15.5%,3.0%
Clc1ccc(/C=N\Nc2ccccc2)cc1,nt,nt,27.1*,11.8,-5.2%,44.3%
COc1ccc(NC(=O)Cn2c(C)cc(=O)c3ccccc32)cc1,?,?,-15.9,-6.1,7.08µM*,?
O=C(Nc1c(F)cc(F)cc1Br)c1cc(-c2ccc(O)cc2)on1,nt,nt,22.9,30.7*,-20.0%,12.3%
CCc1ccc(N2CC(C(=O)N/N=C/c3ccccc3OC)CC2=O)cc1 (stereo not drawn),1.2%[46.1 µM],?,3.2,-10.2,-22.6%,3.3%
COCCn1c(C)cc(/C=N/NC(=O)c2cccnc2)c1C,?,nt,68.8*,22.4*,17.5%,50.1%
O=C(COC(=O)c1cc(=O)[nH]c2ccccc12)Nc1nc(-c2ccccc2)cs1,nt,nt,0.4,12.1,-10.2%,26.6%
Clc1ccc(CN2CCSCC2)cc1Cl,nt,nt,-2.1,-3.0,19.8%,-9.0%
COC(=O)c1c(N)n(-c2cc(OC)cc(OC)c2)c2nc3ccccc3nc12,2.0%,nt,nt,nt,nt,nt
COc1ccc(CC(=O)Nc2cc3oc4ccccc4c3cc2OC)cc1,1.8%,5.2%,111.4*,62.7*,4.47µM*,67.3%
COc1cc(OC)c(NC(=O)Cn2cccc2)cc1Cl,?,4.7%,-9.2,-1.5,-8.5%,17.4%
O=c1[nH]c2cc(Cl)c(Br)cc2o1,17.2%,17.5%,nt,nt,29.9%,-23.4%

# From PubChem BioAssay
